High-throughput results as filed in PubChem.
Only some compounds are listed: those with a hit (about 19% of all), similar ones and a draw of the others.
Chronic BCR inh: qHTS Assay to Find Inhibitors of Chronic Active B-Cell Receptor Signaling; ABC-DLBCL IkBa-CBG/CBR reporter, luminescence ratio, 4 h; Potency, µM (series often up to 46.1 µM), for the others: top-dose activity change, negative = inhibition, most hits filed as inhibitors; hit rate 0.05% among 340,000; active means well fitted inhibition curve with a large enough effect in the signal ratio, with a control signal flat, not every such curve was filed as active; inconclusive means small, poorly fitted or top-dose-only effect, or effect the other way, or a change in a side signal; the % refers to the signal ratio;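 further: potency means the concentration at half of the fitted maximal effect; plate controls were basal doxycycline-induced cells for no effect and cells given 10 µM MG132 for full effect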
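TMD8 ABC-DLBCL cells carrying doxycycline-inducible green luciferase fused to IkappaBalpha plus unfused red luciferase were exposed to compounds (up to 46 uM) for 4 hrs at 37C. Activity came from the overlap-corrected green/red luminescence ratio.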
MCF10A rereplic: A quantitative high throughput screen for small molecules that induce DNA re-replication in MCF 10a normal breast cells. MCF 10A DNA re-replication, Hoechst nuclear intensity, 48 h. AID 624296, 2012. Potency, µM (series often up to 46.1 µM), for the others: at the highest dose activity, positive = re-replication, actives largely listed as activators. hit rate 2.9% among 350,000; further: potency means the concentration at half of the fitted maximal effect; % of control where 0% means no effect; nearly all actives have a fitted effect of over 50% in size
TDP1 cell CPT: qHTS for Inhibitors of human tyrosyl-DNA phosphodiesterase 1 (TDP1): qHTS in cells in presence of CPT | hit rate 12% among 420,000 | chicken DT40 Tdp1-/-;hTDP1 cells + 20 nM CPT, ATP luminescence, 48 h | Potency, µM (series often up to 46.2 µM), inactives show at the top dose activity change, negative = growth inhibition, actives largely listed as inhibitors | AID 686979, 2013; further: potency means the concentration at half of the fitted maximal effect; on the % scale 0 is the no-effect control and ±100 the full control effect; nearly all actives have a fitted effect of over 55% in size
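Chicken DT40 Tdp1-/- cells stably complemented with human TDP1 were seeded at 400 cells/well in medium containing 20 nM camptothecin, exposed to pin-transferred compounds, and grown at 37 °C for at least 48 hr. Viability was read as ATP luminescence.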
IL-1B inflam inh: qHTS for Inhibitors of Inflammasome Signaling: IL-1-beta AlphaLISA Primary Screen. activity change, % at 57.5 µM. hit rate 4.7% among 360,000. THP-1 LPS/ATP IL-1B secretion, AlphaLISA, 16 h; hits give low values. AID 743279, 2014; in the data active means activity change below about -50%; inconclusive means mostly about -30% to -49%; further: on the % scale 0 is the no-effect control and ±100 the full control effect
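THP-1 cells pretreated 1 hr with compounds (up to 57.5 uM final), then stimulated with LPS (250 ng/mL final) plus ATP (1.25 mM final); secreted IL-1B measured by AlphaLISA after 16 hr, decreased signal indicating inhibition.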
SW480 rereplic: A quantitative high throughput screen for small molecules that induce DNA re-replication in SW480 colon adenocarcinoma cells. Potency, µM (doses to about 46.1 µM), for the others: at the top dose re-replication activation, hits mostly activators. hit rate 1.8% among 340,000. SW480 DNA re-replication, Hoechst DNA content imaging, 48 h; further: potency means the concentration at half of the fitted maximal effect; % of control where 0% means no effect; nearly all actives have a fitted effect of over 55% in size
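Per well, 250 cells were exposed to pinned compound for 48 hr. Nuclear DNA was visualised with Hoechst (40 min, 37 C) and total object intensity recorded by fluorescence scanning.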
DT40 TDP1 no CPT: qHTS for Inhibitors of human tyrosyl-DNA phosphodiesterase 1 (TDP1): qHTS in cells in absence of CPT | DT40 Tdp1-/- hTDP1 cells, no CPT, ATP luminescence, 48 h | hit rate 15% among 420,000 | Potency, µM (doses to about 46.2 µM), inactives show top-dose activity change, negative = growth inhibition, most hits filed as inhibitors; further: potency means the concentration at half of the fitted maximal effect; on the % scale 0 is the no-effect control and ±100 the full control effect; nearly all actives have a fitted effect of over 55% in size
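Luminescent ATP content (CellTiter-Glo) served as the growth readout. Knockout chicken DT40 cells expressing human TDP1 were exposed to compounds without camptothecin for a minimum 48 hr at 37 °C.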
* = called active by the depositor; ? = inconclusive; · = no result shown; [ ] = dose if it differs, or a comment. Unless noted, the call rests on the fitted dose curve; in most records, active means well fitted curve in the direction sought with a large enough effect; inconclusive means small, poorly fitted or top-dose-only effect, or another doubt; inactive means no such curve, though single readings can be large; an effect the other way counts as inactive or inconclusive.

SMILES	Chronic BCR inh	MCF10A rereplic	TDP1 cell CPT	IL-1B inflam inh	SW480 rereplic	DT40 TDP1 no CPT
CCNc1nc(N)c(C(=C(C#N)C#N)c2ccccc2)s1	14.0%	20µM*	?	-74.7*	?	?
Cc1cccc(C(=O)Nc2ccc(C(=O)c3ccncc3)cc2)c1	·	·	?	17.3	·	14.6µM*
CCOC(=O)c1c(-n2c(C)cc(C=O)c2C)sc2c1CCCC2	10.3%	?	15.8µM*	-56.4*	?	?
O=C(CSc1ccccc1F)NC(=O)c1ccccc1Br	4.3%	-1.3%	19.9%	0.6	2.4%	-4.7%
COC(=O)c1cccc(-n2sc3ccccc3c2=O)c1	?	?	2.06µM*	-100.7*	40.3%	3.26µM*
CCCCCCC1CC(=CN(C)C)C(=O)O1 (stereo not drawn)	·	·	?	9.2	·	16.4µM*
Cc1ccc(S(=O)(=O)N2[C@@H](CO)CO[C@H]2CC(=O)c2cccs2)cc1	·	·	?	-7.3	·	?
COc1ccccc1/C=C(/C(=O)OCC(=O)Nc1cc(C)ccc1C)c1ccccc1	-3.7%	2.3%	25.9µM*	-19.9	8.8%	20.6µM*
O=C1NC[C@@H](CCCCN2CCN(CCc3ccc(O)cc3)C(=O)C2=O)N(Cc2ccccc2)C1=O	·	·	15.2%	48.8	·	-3.8%
Cc1cccc(NC(=O)c2cc(-c3ccc(C)c(C)c3O)n[nH]2)c1	?	110.9%	?	0.9	3.6%	-22.9%
CC(=O)NC1[C@H](O)C[C@@](O)(C(=O)O)O[C@H]1[C@H](O)[C@H](O)CO (stereo partly drawn)	·	-0.5%	·	·	-0.6%	·
COc1ccc(S(=O)(=O)N(Cc2ccccc2)c2ccccc2C(=O)Nc2ccccc2C(=O)NCc2ccco2)cc1	0.2%	8.2%	?	-6.0	·	5.8µM*
CCOc1ccc(OCC)c(NC(=O)c2cc(S(=O)(=O)N3CCc4ccccc43)cn2C)c1	·	·	-29.0%	·	·	?
O=C1C=CC(=O)c2c(O)c(N3CCN(CCOCCO)CC3)c(Br)c(O)c21	·	3.0%	0.651µM*	-116.9*	?	0.92µM*
CCCCN(C)C(=O)Cn1c(SCC(=O)Nc2ccc(C)c(C)c2)nc2ccccc21	·	·	?	·	·	13µM*
CC(C)OCCCn1c(=O)c2ccccc2n2c(CCC(=O)NC3CCN(Cc4ccccc4)CC3)nnc12	-0.2%	0.2%	?	-51.3*	1.2%	-25.2%
CC(C)CC1NC(=O)N(CC(=O)Nc2cc(S(=O)(=O)N3CCOCC3)ccc2Cl)C1=O (stereo not drawn)	-2.8%	-2.8%	-7.3%	0.0	-1.3%	14.5%
O=C(COc1ccccc1)N1N=C(c2cccnc2)CC1(O)C(F)(F)F (stereo not drawn)	?	-60.3%	-5.4%	0.0	-9.9%	-29.9%
C[C@@H]1CN(Cc2ccc3c(c2)CN(Cc2cccn2-c2ccc(Cl)cn2)CCO3)C[C@H](C)O1	·	·	6.7%[9.04 µM]	·	·	-7.4%
COc1ccccc1-c1cn[nH]c1-c1ccc(OCc2ccc([N+](=O)[O-])cc2)cc1O	3.0%	3.8%	1.7%	22.9	-1.2%	-17.5%
Cc1ccc(C(=O)Nc2ccc(S(=O)(=O)NCc3ccco3)cc2)cc1	13.4%	5.8%	?	10.2	-15.1%	?
Cc1noc(C)c1NC(=O)Nc1cccc2c1O[C@H](CN(C)C(=O)NC(C)C)[C@@H](C)CN([C@H](C)CO)C2=O	-0.8%	13.8%	-4.7%	26.6	-9.9%	-25.1%
CC(C)[C@H](NS(=O)(=O)c1ccc(Cl)cc1)C(=O)OCC(=O)c1c(N)n(C)c(=O)n(C)c1=O	-8.7%	-5.2%	?	15.2	-26.7%	20.6µM*
COC(=O)C(NC(C)=O)(Nc1nc2c(C)cc(C)cc2s1)C(F)(F)F (stereo not drawn)	12.3%	?	?	-9.5	?	15.8µM*
CC1CCCCC1NC(=O)COC(=O)c1ccc2c(c1Cl)C(=O)c1ccccc1C2=O (stereo not drawn)	-5.9%	?	-3.8%	18.8	-1.7%	4.3%
SMILES	Chronic BCR inh	MCF10A rereplic	TDP1 cell CPT	IL-1B inflam inh	SW480 rereplic	DT40 TDP1 no CPT
Cc1cccc(C)c1NC(=O)COC(=O)[C@@H]1CCCN1C(=O)c1cccs1	-0.2%	11.2%	-5.5%	7.3	-11.0%	6.8%
COc1ccc(OC)c(C2CC(=O)c3c([nH]c(C(=O)OCc4ccc(C)cc4)c3C)C2)c1 (stereo not drawn)	·	·	4.61µM*	·	·	0.651µM*
CCOC(=O)[C@H]1[C@H]2COc3ccc(Cl)cc3[C@@H]2N2C(=O)[C@@H](C)NC(=O)[C@@]12C	0.5%	24.0%	?	-0.9	-1.0%	-10.3%
O=C(NCc1ccccn1)c1cc(-c2ccccc2)nc2ccccc12	-3.3%	4.1%	4.6%	-1.6	?	-2.9%
COc1ccccc1OCC(=O)N1CCN(C(=O)COc2ccccc2OC)CC1	-0.2%	1.6%	8.2%	18.7	-2.3%	5.5%
Cc1cc2cc(CN(CCN(C)C)C(=S)NCc3ccco3)c(=O)[nH]c2cc1C	?	20.5%	?	-79.8*	12.3%	13µM*
COc1ccccc1/C=C(/C(=O)OCC(=O)N(C)Cc1ccccc1)c1ccccc1	-10.3%	5.1%	?	-11.2	6.1%	13µM*
COc1ccc(NC(=O)CSc2nnnn2C)cc1S(=O)(=O)N1CCCCC1	-0.9%	1.4%	4.8%	0.2	1.6%	?
Cc1cc(C)c2cc(C)c3nnc(SCC(=O)NCc4ccc5c(c4)OCO5)n3c2c1	-0.1%	7.3%	?	-58.6*	-3.8%	?
COCCCNC(=O)CCc1c(C)nc2c(c(C)nn2-c2ccccc2)c1C	5.6%	1.7%	-18.3%	20.0	-5.8%	-13.2%
CCCCN(C(=O)c1cccc2c(=O)c(C)c(-c3ccccc3)oc12)c1ccccc1	?	?	16.4µM*	0.0	-3.7%	8.2µM*
COCC(=O)OCC(=O)c1cc(C)n(-c2ccc(Br)cc2)c1C	3.3%	-4.1%	?	0.0	-23.8%	-19.3%
Cc1oc2cc(OC(C)C(=O)O)ccc2c(=O)c1Oc1ccccc1 (stereo not drawn)	-3.0%	?	-1.6%	5.3	-6.5%	-2.0%
